High-throughput results (PubChem)
Most compounds without a hit are left out; they make up all but 31% or so of the library.
CYP2C19 inhib: blockers of cytochrome P450 2C19 activity – biochemical, luminescence, ADME assay, primary screen; CYP2C19 Supersomes, luciferin-H EGE luminescence, 30 min; inhibition, % at 5 µM; hit rate 21% among 96,000;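 active = CYP2C19 inhibition above a set limit at 5 µM in the primary screen, cut at about 50% in these data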;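 note: plate controls were negative control wells for no effect and 2.5 mM tranylcypromine positive control for full effect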
CYP2C19 act: human CYP2C19 activators, primary screen, biochemical, luminescence. recombinant CYP2C19, luciferin-H EGE luminescence; active compounds read high; 0 = fully inhibited enzyme, 1 = untreated enzyme. 96,000 tested, under 10 active. activation factor at 5 µM. AID 1025, 2008;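 active = activation factor of at least 2 at 5 µM in the primary screen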;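 note: 0 = wells with 2.5 mM tranylcypromine and 1 = vehicle-only wells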
CYP2C9 act: human CYP2C9 activators, primary screen, biochemical, luminescence | hit rate 1.4% among 96,000 | activation factor at 5 µM | recombinant CYP2C9, luciferin-H conversion; active compounds read high; factor 1 = untreated enzyme, 0 = blocked | AID 1024, 2008;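 active = activation factor of 2 or more for CYP2C9 at a 5 µM dose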;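 note: 0 = sulfaphenazole-blocked wells and 1 = vehicle-only wells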
Target sequence (P11712 whole entry, looked up): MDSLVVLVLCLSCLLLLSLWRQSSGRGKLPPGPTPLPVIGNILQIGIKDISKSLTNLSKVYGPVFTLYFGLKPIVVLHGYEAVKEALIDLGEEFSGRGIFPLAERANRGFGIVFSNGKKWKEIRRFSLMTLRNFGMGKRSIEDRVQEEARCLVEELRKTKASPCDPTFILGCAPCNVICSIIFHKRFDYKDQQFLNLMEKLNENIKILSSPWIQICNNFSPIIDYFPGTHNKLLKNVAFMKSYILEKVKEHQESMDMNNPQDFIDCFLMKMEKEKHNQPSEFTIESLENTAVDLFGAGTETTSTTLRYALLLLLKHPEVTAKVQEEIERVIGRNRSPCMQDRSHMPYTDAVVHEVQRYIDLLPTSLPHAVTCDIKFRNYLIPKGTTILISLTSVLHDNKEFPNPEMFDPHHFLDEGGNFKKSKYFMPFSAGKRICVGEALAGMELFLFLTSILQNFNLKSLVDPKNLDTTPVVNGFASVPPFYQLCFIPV
CYP2C9 inh: blockers of cytochrome P450 2C9 activity – biochemical, luminescence, ADME assay, primary screen; P11712; CYP2C9 Supersomes, luciferin-H conversion; inhibition, % at 5 µM; hit rate 20% among 96,000;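 active = blocking of liver enzyme CYP2C9 beyond about 50% at 5 µM, limit read from the data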
Starred values were filed as active, the others as inactive.

SMILES | CYP2C19 inhib | CYP2C19 act | CYP2C9 act | CYP2C9 inh
CCCCOC(=O)c1c(C)oc2ccc(NS(=O)(=O)c3ccc4c5c(cccc35)C(=O)N4)cc12 | 66* | 0.3 | 0 | 96*
N#Cc1ccc(-c2ccccc2)nc1SCC(=O)c1cc2ccccc2oc1=O | 8 | 0.9 | 0.2 | 76*
CCOC(=O)C1(Cc2ccc(O)cc2)NC(c2ccco2)C2C(=O)N(c3ccccc3F)C(=O)C21 (stereo not given) | 4 | 1 | 0.9 | 14
N#Cc1ccc(CSc2nnc(-c3cccs3)n2-c2ccccc2)cc1 | 93* | 0.1 | 0.1 | 92*
CC(=O)c1c(NC(=O)C(C)C)nc(C)nc1-c1ccccc1 | 39 | 0.6 | 0.4 | 55*
COc1cccc(-c2nnc3n2N=C(c2cc(OC)ccc2OC)CS3)c1 | 72* | 0.3 | 0.4 | 57*
O=C(NCc1ccc2c(c1)OCO2)C1CC(c2ccccc2O)=NO1 (stereo not given) | 28 | 0.7 | 1.4 | -44
CC(C)OCCCNS(=O)(=O)c1ccc2c(c1)oc(=O)n2C | 37 | 0.6 | 1.1 | -13
CCC1Oc2ccc(C)cc2N(CC(=O)NCc2ccccc2OC)C1=O (stereo not given) | 91* | 0.1 | 1.3 | -29
Clc1ccccc1C1CC(c2ccccc2)Nc2ncnn21 (stereo not given) | 38 | 0.6 | 0.6 | 40
COc1cc(C(=O)OCC(=O)Nc2ccc(F)cc2F)cc(OC)c1OC | 65* | 0.4 | 0.7 | 33
Cn1c(SCC(=O)NCc2ccccc2)nc2ccccc21 | 40 | 0.6 | 4.5* | -345
O=C(Cn1c(=O)n(Cc2ccco2)c(=O)c2ccccc21)Nc1cccc(Cl)c1 | -20 | 1.2 | 0.8 | 22
COc1ccc(-c2cc(-c3c(O)c(OC)c4occc4c3OC)[nH]n2)cc1 | 70* | 0.3 | 0.1 | 90*
Cc1sc2ncnc(-n3cnc4ccccc43)c2c1C | 46 | 0.5 | 1 | -4
COc1ccc(Cn2c(CCC(=O)Nc3ccc(C)c(C)c3)nc3cccnc32)cc1 | 64* | 0.4 | 0 | 98*
COCCN(CCOC)Cc1c(C)[nH]c2c(C)c(C)ccc2c1=O | 9 | 0.9 | 0.9 | 14
CC(C)C1=NN(C(=O)c2cccnc2)C(O)(C(F)(F)F)C1 (stereo not given) | 41 | 0.6 | 0.8 | 20
CC(=O)Nc1ccccc1N(C)S(=O)(=O)c1ccc(C)cc1 | 28 | 0.7 | 0.6 | 38
COc1cc(OC)c(N(C)C(=O)CCNC(=O)Cn2cnc3ccccc3c2=O)cc1Cl | 29 | 0.7 | 0.6 | 35
Cc1noc2nc(-c3cccs3)cc(-c3nnc4n3CCCCC4)c12 | 2 | 1 | 0.9 | 14
COc1ccccc1OCc1nnc(SCC(=O)NCc2ccco2)n1Cc1ccco1 | 62* | 0.4 | 0.4 | 58*
COc1ccccc1NC(=O)CN1CCC(C(=O)c2ccc(F)cc2)CC1 | 52* | 0.5 | 1.1 | -11
Cc1oncc1C(=S)Nc1ccccc1 | 35 | 0.6 | 0.8 | 16
Cc1ccc(/C=N\NC(=O)Cn2c(C)nc3ccccc32)o1 | 4 | 1 | 0.9 | 10
SMILES | CYP2C19 inhib | CYP2C19 act | CYP2C9 act | CYP2C9 inh
Cn1c(-c2ccc(F)cc2)cnc1NCc1cccc(F)c1 | 53* | 0.5 | 0.6 | 37
O=C(CCn1nnc2ccccc21)Nc1nnc(Cc2ccc(F)cc2)s1 | 11 | 0.9 | 0.9 | 10
O=C(O)c1cc(S(=O)(=O)NCc2ccco2)c(Cl)cc1Cl | -12 | 1.1 | 1.1 | -11
Cc1ccc(C(=O)Nc2cc3c(oc2=O)CCCC3=O)cc1 | -1 | 1 | 0.9 | 9
Cc1ccc(S(=O)(=O)N(CC(=O)N2CCC(C)CC2)Cc2ccccc2F)cc1 | 84* | 0.2 | 0.2 | 79*
CC(C)Oc1ccc2c3c(c(=O)oc2c1)CCC3 | 79* | 0.2 | 0.8 | 24
COc1c2occc2c(OC)c2c(=O)cc(C(F)(F)C(F)(F)F)oc12 | 98* | 0 | 0.4 | 61*
COc1cccc(-n2nnnc2SCC(=O)NC2CCCC2)c1 | 44 | 0.6 | 2* | -98
Cc1ccc(S(=O)(=O)NCCC(=O)Nc2ccc3c(c2)OCO3)cc1 | 84* | 0.2 | 0.1 | 95*
ClC(Br)=C(n1cnc2ccccc21)n1cnc2ccccc21 | 75* | 0.2 | 0.1 | 88*
Cc1sc2ncn(CC(=O)NCCCC(=O)N3CCN(c4ncccn4)CC3)c(=O)c2c1C | 1 | 1 | 0.8 | 24
Cn1c(/N=C/c2c[nH]c3ccccc23)nc2ccccc21 | 6 | 0.9 | 1 | -1
O=C(NCCSCc1ccc(Cl)cc1Cl)c1ccc(CN2CCOCC2)cc1 | 49 | 0.5 | 0.2 | 81*
